The source made the active and inactive calls. Unless noted, the rule behind the calls is not given here.
Key:
[1] = compounds binding Alexa647 anti-His antibody – biochemical, small-molecule microarray, 635 nm fluorescence, artefact control for SMM control protein annotation, primary screen (AID 1128); conditions: higher = more signal;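 note: score merges feature fluorescence with signal-to-noise for each printed compound spot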
[2] = test system: Human papillomavirus type 1a E7 protein (residues 1-88); assay: HPV1a E7 small-molecule binders, primary screen, biochemical, small-molecule microarray, residues 1-88, 635 nm (AID 1129); conditions: small-molecule microarray binding, fluorescence 635 nm; higher = more signal
[3] = biological target: Focal adhesion kinase 1 (Homo sapiens) (UniProt Q05397); assay: PTK2 protein binding on printed compound slides – biochemical, small-molecule microarray, 635/667 nm fluorescence, BSA, DTT, primary screen (AID 1130); conditions: 635 nm fluorescence, higher = more signal;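 note: composite of spot emission at 667 nm and signal to noise over triplicate slides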
[4] = test system: Fibrinogen (Alexa647-labelled); assay: Alexa647-fibrinogen binding to printed small molecules – biochemical, small-molecule microarray, 635/667 nm fluorescence, artefact control for SMM control-protein annotation, profiling panel (AID 1131); conditions: fibrinogen-A647 binding fluorescence, higher = more signal;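 note: z-score merges 667 nm fluorescence with per-spot signal-to-noise over triplicate slides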
[5] = biological target: Follistatin (Homo sapiens) (UniProt P19883); assay: FST protein binding to printed compounds – biochemical, small-molecule microarray, 635/667 nm fluorescence, primary screen (AID 1132); conditions: 635 nm fluorescence, higher = more signal
[6] = biological target: Fibroblast growth factor 2 (Homo sapiens) (UniProt P09038); assay: basic fibroblast growth factor binding to printed compounds – biochemical, small-molecule microarray, 635/667 nm fluorescence, primary screen (AID 1133); conditions: FGF2, fluorescence 635/667, higher = more signal
[7] = JC-1 mitochondrial potential readout, lung cancer cells – cell-based, A549, JC-1 fluorescence, basal, 24 h, 100 nL, profiling panel (AID 1138); conditions: higher = more signal;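 note: A549 lung adenocarcinoma cells under basal conditions with no added stimulus; test concentration not given here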
Lefty1 = Lefty1 protein binding to printed compounds – biochemical, small-molecule microarray, 635/667 nm fluorescence, primary screen (AID 1139); conditions: fluorescence 635/667, higher = more signal
[8] = test system: wheat germ agglutinin (Triticum aestivum), Alexa647-labelled; assay: Alexa647-WGA lectin binding to printed small molecules – biochemical, small-molecule microarray, 635/667 nm fluorescence, artefact control for SMM control-protein annotation, profiling panel (AID 1140); conditions: WGA-A647 binding, 635 nm fluorescence, higher = more signal;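 note: score merges 667 nm feature emission with signal to noise over triplicate slides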
[9] = biological target: Luciferin 4-monooxygenase (Photinus pyralis) (UniProt P08659); assay: inhibition of purified Photinus pyralis luciferase – biochemical, luminescence, purified enzyme, 2006 set, primary screen (AID 1141); conditions: purified firefly luciferase, SteadyGlo luminescence, 30 min; higher = more signal, called active from +8 up or from −8 down;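 note: cell-free assay with purified firefly luciferase at 100 ng per well in PBS; test concentration not given here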
[10] = test system: Wnt5a (protein binding on small-molecule microarray); assay: small molecules binding Wnt5a protein – biophysical, small-molecule microarray, 635/667 nm fluorescence, primary screen (AID 1142); conditions: 635 nm fluorescence, higher = more signal;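 note: fluorescence read at 667 nm with signal to noise per printed feature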
[11] = ATP-based viability of Huh7 replicon cells – cell-based, CellTiter-Glo luminescence, basal, 48 h, cytotoxicity control for HCV replication inhibitor project, primary screen (AID 1143); conditions: higher = more signal, called active from +8 up or from −8 down;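 note: Huh7 hepatoma cells carrying a hepatitis C replication reporter with no stimulus; test concentration not given here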
[12] = Pseudomonas biofilm growth suppression – PAO1 strain, BacTiter-Glo luminescence, LB-PBS, primary screen (AID 1144); conditions: P. aeruginosa PAO1 biofilm, 12 h, higher = more signal
[13] = basal CRE-LacZ reporter activity in PC12 – cell-based, unstimulated, primary screen (AID 1145); conditions: no forskolin, luminescence, 4.5 h, higher = more signal, called active from +8 up or from −8 down
[14] = forskolin-driven CRE-LacZ activity in PC12 – cell-based, CRE-LacZ reporter, forskolin-stimulated, primary screen (AID 1146); conditions: luminescence, 4.5 h, higher = more signal, called active from +8 up or from −8 down;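 note: PC12 cells with 6xCRE LacZ reporter stimulated by forskolin 10 µM; beta-galactosidase reporter signal reflecting CREB driven transcription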
[15] = biological target: Streptavidin (Streptomyces avidinii) (UniProt P22629); assay: compounds binding control protein streptavidin – biophysical, small-molecule microarray, 635/667 nm fluorescence, artefact control for SMM compound annotation, primary screen (AID 1147); conditions: higher = more signal;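 note: signal reflects streptavidin binding to arrayed compounds as a control protein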
[16] = probe aInhba binding on compound microarray – biochemical, small-molecule microarray, 635/667 nm fluorescence, primary screen (AID 1148); conditions: higher = more signal;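 note: score merges 667nm spot fluorescence with signal-to-noise for antibody binding to printed compounds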
Torsin-1A (Homo sapiens) [17] = biological target: Torsin-1A (Homo sapiens) (UniProt O14656); assay: TOR1A wild-type binding on microarray – cell lysate, small-molecule microarray, lysate, 635/667 nm, primary screen (AID 1149); conditions: COS7 hTOR1A-WT lysate, 635 nm fluorescence, higher = more signal
Torsin-1A (Homo sapiens) [18] = biological target: Torsin-1A (Homo sapiens) (UniProt O14656); assay: torsin A mutant lysate binding on microarrays – cell lysate, small-molecule microarray, COS7 lysate, 635/667 nm fluorescence, primary screen (AID 1150); conditions: COS7 hTOR1A mutant lysate, 635 nm fluorescence, higher = more signal;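 note: score pools 667 nm emission and signal to noise measuring lysate protein binding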
[19] = test system: Sonic hedgehog protein (Shh); assay: Sonic hedgehog microarray binding compounds – biochemical, small-molecule microarray, 635/667 nm fluorescence, primary screen (AID 1151); conditions: 635 nm fluorescence, higher = more signal;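 note: Shh protein binding to compounds spotted on small-molecule microarray slides; score combines spot fluorescence intensity with signal-to-noise across triplicate slides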

Chain of Torsin-1A (Homo sapiens) (O14656 whole entry, looked up): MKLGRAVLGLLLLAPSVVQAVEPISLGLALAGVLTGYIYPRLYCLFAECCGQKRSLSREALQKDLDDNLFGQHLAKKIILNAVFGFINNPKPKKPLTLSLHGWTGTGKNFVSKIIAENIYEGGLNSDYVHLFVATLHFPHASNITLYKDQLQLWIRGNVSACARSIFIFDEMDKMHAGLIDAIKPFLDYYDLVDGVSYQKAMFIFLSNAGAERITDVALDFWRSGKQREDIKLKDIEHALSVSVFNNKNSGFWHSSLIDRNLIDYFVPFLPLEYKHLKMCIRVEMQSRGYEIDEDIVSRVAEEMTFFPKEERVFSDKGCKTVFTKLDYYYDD
Chain of Focal adhesion kinase 1 (Homo sapiens) (Q05397 whole entry, looked up): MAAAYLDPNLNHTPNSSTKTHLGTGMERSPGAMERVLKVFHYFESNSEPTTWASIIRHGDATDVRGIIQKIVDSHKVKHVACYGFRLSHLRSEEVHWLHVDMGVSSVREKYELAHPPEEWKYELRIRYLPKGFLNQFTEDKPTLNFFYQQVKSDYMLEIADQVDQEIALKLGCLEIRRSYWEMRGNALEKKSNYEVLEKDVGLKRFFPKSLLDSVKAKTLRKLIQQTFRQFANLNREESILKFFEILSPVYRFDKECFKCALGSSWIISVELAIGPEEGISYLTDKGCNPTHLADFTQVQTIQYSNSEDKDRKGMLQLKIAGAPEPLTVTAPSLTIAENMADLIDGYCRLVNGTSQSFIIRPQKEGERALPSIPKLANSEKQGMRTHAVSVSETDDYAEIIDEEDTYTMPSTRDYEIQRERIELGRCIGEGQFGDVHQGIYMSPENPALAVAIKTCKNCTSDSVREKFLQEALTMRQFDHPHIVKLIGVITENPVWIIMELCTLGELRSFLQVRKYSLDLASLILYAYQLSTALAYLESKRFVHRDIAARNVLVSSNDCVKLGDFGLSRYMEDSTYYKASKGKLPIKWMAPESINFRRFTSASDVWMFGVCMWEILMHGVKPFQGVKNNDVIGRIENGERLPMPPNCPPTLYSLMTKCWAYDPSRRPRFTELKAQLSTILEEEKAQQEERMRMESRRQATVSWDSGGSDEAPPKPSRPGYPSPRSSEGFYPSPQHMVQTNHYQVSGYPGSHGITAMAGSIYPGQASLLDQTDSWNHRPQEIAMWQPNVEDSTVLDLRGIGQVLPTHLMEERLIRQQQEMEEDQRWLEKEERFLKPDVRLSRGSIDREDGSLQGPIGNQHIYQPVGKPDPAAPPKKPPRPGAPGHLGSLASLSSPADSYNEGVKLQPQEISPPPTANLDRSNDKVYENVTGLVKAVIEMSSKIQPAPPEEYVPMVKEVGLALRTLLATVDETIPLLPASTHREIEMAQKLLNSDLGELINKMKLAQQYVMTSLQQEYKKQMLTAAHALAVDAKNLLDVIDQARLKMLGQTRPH
Chain of Luciferin 4-monooxygenase (Photinus pyralis) (P08659 whole entry, looked up): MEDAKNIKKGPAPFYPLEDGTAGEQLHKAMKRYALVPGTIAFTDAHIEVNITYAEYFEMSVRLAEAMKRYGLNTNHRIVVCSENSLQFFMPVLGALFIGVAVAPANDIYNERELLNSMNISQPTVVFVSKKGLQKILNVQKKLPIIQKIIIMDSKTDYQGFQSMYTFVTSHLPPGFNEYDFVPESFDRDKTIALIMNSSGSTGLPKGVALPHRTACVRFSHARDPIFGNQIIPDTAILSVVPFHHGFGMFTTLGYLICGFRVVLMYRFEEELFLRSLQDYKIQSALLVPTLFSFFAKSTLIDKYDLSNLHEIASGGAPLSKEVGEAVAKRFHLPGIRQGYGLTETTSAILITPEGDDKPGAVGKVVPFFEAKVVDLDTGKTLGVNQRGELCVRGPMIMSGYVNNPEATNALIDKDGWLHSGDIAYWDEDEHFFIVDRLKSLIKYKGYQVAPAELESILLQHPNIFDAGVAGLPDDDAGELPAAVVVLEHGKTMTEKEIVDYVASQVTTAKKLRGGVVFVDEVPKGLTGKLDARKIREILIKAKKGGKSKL
Chain of Fibroblast growth factor 2 (Homo sapiens) (P09038 whole entry, looked up): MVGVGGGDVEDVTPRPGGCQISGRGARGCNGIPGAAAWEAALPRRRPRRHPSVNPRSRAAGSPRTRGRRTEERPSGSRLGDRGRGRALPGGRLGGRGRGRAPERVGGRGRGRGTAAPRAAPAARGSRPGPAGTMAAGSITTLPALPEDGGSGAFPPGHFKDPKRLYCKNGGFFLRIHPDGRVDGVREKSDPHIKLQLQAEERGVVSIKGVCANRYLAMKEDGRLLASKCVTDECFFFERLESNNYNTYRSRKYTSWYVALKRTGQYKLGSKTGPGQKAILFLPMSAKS
Chain of Streptavidin (Streptomyces avidinii) (P22629 whole entry, looked up): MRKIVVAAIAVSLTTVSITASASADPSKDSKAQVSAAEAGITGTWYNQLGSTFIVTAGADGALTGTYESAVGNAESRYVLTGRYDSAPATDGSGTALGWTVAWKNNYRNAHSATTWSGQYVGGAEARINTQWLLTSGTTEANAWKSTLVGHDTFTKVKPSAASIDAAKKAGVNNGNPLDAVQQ
Chain of Follistatin (Homo sapiens) (P19883 whole entry, looked up): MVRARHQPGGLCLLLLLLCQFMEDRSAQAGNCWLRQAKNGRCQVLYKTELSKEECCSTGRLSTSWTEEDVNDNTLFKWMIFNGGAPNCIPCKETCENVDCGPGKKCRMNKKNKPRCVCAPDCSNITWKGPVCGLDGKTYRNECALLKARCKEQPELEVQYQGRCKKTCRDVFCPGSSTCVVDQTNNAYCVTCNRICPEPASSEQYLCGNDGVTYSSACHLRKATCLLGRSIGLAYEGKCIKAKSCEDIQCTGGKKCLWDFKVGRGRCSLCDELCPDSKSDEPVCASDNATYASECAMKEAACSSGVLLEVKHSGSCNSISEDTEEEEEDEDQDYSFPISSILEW

SMILES	composite z-score [1]	composite z-score [2]	composite z-score [3]	composite z-score [4]	composite z-score [5]	composite z-score [6]	z-score [7]	composite z-score (Lefty1)	composite z-score [8]	z-score [9]	composite z-score [10]	z-score [11]	z-score [12]	z-score [13]	z-score [14]	composite z-score [15]	composite z-score [16]	composite z-score (Torsin-1A (Homo sapiens) [17])	composite z-score (Torsin-1A (Homo sapiens) [18])	composite z-score [19]
CCCCCN1CC=CC23O[C@@H]4C=CCCOC(=O)C4[C@H]2C(=O)N(CCCCCCO)[C@@H]3C1=O (stereo not given in full)	2.82	-0.0566	-0.0757	-1.21	-0.444	-0.439	0.608	-0.0715	-0.411	-0.086 (inactive)	-0.296	-0.181 (inactive)	-0.00872 (inactive)	-1.03 (inactive)	-0.215 (inactive)	-0.943	-0.263	1.13	2.1	0.0725
N#Cc1ccc(NN2C(C(O)c3ccc(Br)cc3)C=CC3C(=O)N(c4ccccc4)C(=O)C32)cc1 (stereo not given)	1.28	1.18	0.633	0.561	0.873	0.127	0.494	-0.0682	1.49	-0.517 (inactive)	0.395	-0.35 (inactive)	-1.3 (inactive)	0.0535 (inactive)	-0.36 (inactive)	0.843	0.222	0.441	0.604	0.834
CCCCC(CC)C(O)C1C=CC2C(=O)N(c3ccccc3)C(=O)C2N1Nc1ccc(C#N)cc1 (stereo not given)	1.34	1.21	0.702	0.922	1.07	0.208	-0.213	0.131	1.12	-1.92 (inactive)	0.648	0.308 (inactive)	-1.55 (inactive)	0.819 (inactive)	0.176 (inactive)	1.18	0.722	-0.064	0.68	-0.387
COc1ccc(CCNC(=O)[C@@]2(c3ccc([N+](=O)[O-])cc3)CC(=O)N(C3CCCCC3)[C@@H]2c2ccc(CO)cc2)cc1	1.84	1.22	0.757	0.393	0.695	0.373	2.09	-0.381	0.793	-1.74 (inactive)	0.199	-1.48 (inactive)	0.733 (inactive)	-0.125 (inactive)	-1.11 (inactive)	0.0841	0.249	0.358	0.56	0.137
[N-]=[N+]=Nc1ccccc1C[C@@]1(C(=O)N2CCOCC2)N=C(c2ccc(OCCCO)cc2)O[C@@H]1c1ccccc1	1.19	1.19	0.625	0.986	1.32	1.35	1.08	0.3	0.313	-2.43 (inactive)	1.21	-4.54 (inactive)	0.83 (inactive)	1.64 (inactive)	-0.197 (inactive)	0.269	-0.135	0.156	0.53	-0.227
COC(=O)[C@@]1(Cc2ccccc2)[C@H]2c3cc(C(=O)N4CCCC4)n(CCc4ccccn4)c3C[C@H]2CN1C(=O)c1ccccc1	-0.295	1.28	1.34	1.01	0.758	-0.28	-0.0942	0.0814	1.16	2.38 (inactive)	0.372	-0.917 (inactive)	1.09 (inactive)	0.201 (inactive)	0.755 (inactive)	1.94	0.605	1.11	1.4	0.311
O=C(Cc1ccccc1)[C@H]1C2C=CCCC(c3ccccc3)=C2CN1Cc1ccccc1 (stereo not given in full)	-0.162	-0.304	-0.241	-0.0983	0.436	0.869	1.77	-0.519	-0.394	-1.06 (inactive)	0.0277	-0.408 (inactive)	-0.886 (inactive)	4.3 (inactive)	-0.0521 (inactive)	-0.144	-0.0494	0.219	-0.412	0.0701
CC(CO)N1C(=O)[C@@H]2[C@H]3C(=O)OCC=C[C@H]3OC23C=CCN(Cn2nnc4ccccc42)C(=O)[C@@H]13 (stereo not given in full)	-1.02	-1.43	-0.432	-0.8	-0.72	-0.358	-0.528	-0.406	-0.596	0.27 (inactive)	-0.33	-0.407 (inactive)	1.48 (inactive)	0.0524 (inactive)	-0.391 (inactive)	-0.78	-0.213	-0.49	-1.26	0.464
CC(C)N1CC=CC23O[C@@H]4C=CCCOC(=O)C4[C@H]2C(=O)N(CCCO)[C@@H]3C1=O (stereo not given in full)	0.939	-0.0707	0.248	-1.09	-0.0801	-0.565	-1.31	-0.0004	-0.467	0.0763 (inactive)	-0.352	-2.89 (inactive)	-0.614 (inactive)	-0.749 (inactive)	-0.313 (inactive)	-0.912	-0.0933	-1.02	-0.457	0.403
COc1cc2c(cc1O)C=[N+](Cc1sc3ccccc3c1Cl)CC2	0.505	0.0341	-0.292	0.257	0.609	0.182	-0.571	0.0893	0.311	0.5 (inactive)	-0.245	-2.33 (inactive)	0.206 (inactive)	-0.348 (inactive)	0.982 (inactive)	0.0042	-0.0308	0.166	0.276	0.66

Source: PubChem BioAssay
